# According to PubChem BioAssay (NCI):
# This is part of a sample that, as a whole, favours compounds with a hit. Of some 83,000 tested, about 20% had one in any assay.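 Plates (96-well) were seeded with cells, treated with compound at one concentration, and incubated for 48 hours before percent growth was determined.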 The source made the active and inactive calls. The calls were made as follows: active = growth percent below 10; inactive = the rest.
# Tested on: TK-10 renal
# Assay: NCI-60 one-dose screen, 48 h (100 = growth as untreated, 0 = no growth, -100 = all killed)
# Settings: 10 µM unless noted
row,SMILES,growth
1,NC1=NC(=O)NC1(c1ccccc1)c1ccccc1,92% (inactive)
2,N#C/C(C(=O)c1ccccc1)=C1/C(=O)Nc2ccccc21,118% (inactive)
3,CN(Cc1cccc(C(F)(F)F)c1)C(=O)[C@@H](CC(=O)N1CCC(N2CCCCC2)CC1)N1C(=O)[C@@H](N2C(=O)OC[C@@H]2c2ccccc2)[C@H]1/C=C/c1ccccc1,93.6% (inactive)
4,CCOc1ccc(S(=O)(=O)Nc2ccc3c(c2)N(S(=O)(=O)CC)CCC3)cc1,80.9% (inactive)
5,CCOC(=O)C(=Cc1ccccc1[N+](=O)[O-])C(=O)OCC,22.1% (inactive)
6,COc1cc(/C=C/C(=O)/C=C/c2ccc(-n3ccnc3C)cc2)ccc1O,88% (inactive)
7,CCOC(=O)CC(c1ccccc1)C(C#N)c1ccccc1 (stereo not drawn),101% (inactive)
8,Cc1ccc(C2=C/C(=C/c3ccc(Br)cc3)C(=O)N2CCc2ccc(S(N)(=O)=O)cc2)cc1,110% (inactive)
9,Cc1ccc(NC(=O)N[C@@H](Cc2cc(F)cc(F)c2)C(=O)N[C@@H]2C(=O)N3CCC[C@H]3C(=O)N3CCCC[C@H]3C(=O)N[C@@H](C)C(=O)N3C[C@H](C)C[C@H]3C(=O)O[C@H]2C)cc1,47.6% (inactive)
10,C=C(C)[C@@H]1CC[C@]2(C)[C@H](CC[C@@H]3[C@@H]([C@@](C)(O)CCC=C(C)C)CC[C@]32C)[C@@]1(C)CCC(=O)O,18.1% [100 µM] (inactive)
11,C=CCCCCCCCCC(=O)OC(C)C,101% (inactive)
12,O=C1Nc2ccccc2/C1=C/C(=O)c1ccc(N2CCCCC2)cc1,85.8% (inactive)
13,O=C(N=c1n(-c2ccccc2)nc2n1CCN2C1=NCCN1C(=O)c1ccc(Cl)cc1)c1ccc(Cl)cc1,74.6% (inactive)
14,CC1=CC[C@@H]2C(C)(C)[C@@H](O)CC[C@@]2(C)[C@@H]1COc1ccc2ccc(=O)oc2c1,82.3% (inactive)
15,CSc1nc2sc3cc(Cl)c(Cl)cc3n2c(=N)c1C#N,121% (inactive)
16,COc1ccc(C(=O)CCC(=O)O)cc1,105% (inactive)
17,O=C(CCNCc1ccccc1)c1ccccc1,113% (inactive)
18,NC(=O)CC1C=CCC1 (stereo not drawn),89.2% (inactive)
19,CCNc1cc2c(cc1Br)-c1ccccc1C2=O,104% (inactive)

row,SMILES,growth
1,O=C(O)c1cn(C2CC2)c2cc(N3CCN(Cc4c(O)ccc5ccccc45)CC3)c(F)cc2c1=O,61.4% (inactive)
2,CCOC(=O)COc1ccc2c(c1)O/C(=C\c1ccc(O)cc1)C2=O,106% (inactive)
3,Nc1cc(NN=C(c2ccc(O)cc2)c2ccc(O)cc2)c([N+](=O)[O-])cc1[N+](=O)[O-],84.3% (inactive)
4,CCCCCCNC(=O)Nc1ncnc2c1ncn2-c1ccccc1,94% (inactive)
5,C[C@]12CCc3c(ccc4cc(O)ccc34)[C@@H]1CC[C@H]2O,102% (inactive)
6,Nc1nc(Nc2ccccc2)c2ncn(Cc3ccc4c(c3)OCO4)c2n1,63.3% (inactive)
7,COc1ccc(OC)c(NC=O)c1,102% (inactive)
8,Fc1cc2[nH]ncc2c2c3c(c(-c4cn[nH]c4)nc12)CCCC3,20% (inactive)
9,CCN(CC)CCCCCCNc1cccc2cc(Br)cnc12,58.7% (inactive)
10,O=C(CSc1nc2ccc([N+](=O)[O-])cc2[nH]1)Nc1cccc(Cl)c1,37.8% (inactive)
11,CCN(CC)CCCOc1ccc2c(c1)O/C(=C\c1cccc(OC)c1)C2=O,98.7% (inactive)
12,CC1(C)C(=O)/C(=C\c2ccco2)C[C@]2(C)[C@H]3CC=C4[C@@H]5C[C@](C)(C(=O)O)CC[C@]5(C)CC[C@@]4(C)[C@]3(C)CC[C@@H]12,-46.1% [100 µM] (active)
13,C=C(C)[C@@H]1CC[C@]2(C(=O)NCCCCCCN(CCCN)CCCN)CC[C@]3(C)[C@H](CC[C@@H]4[C@@]5(C)CC[C@H](OCCCN)C(C)(C)[C@@H]5CC[C@]43C)[C@@H]12,119% [100 µM] (inactive)
14,C=C(C)[C@@H]1CC[C@]2(COC(=O)c3ccccc3C(=O)O)CC[C@]3(C)[C@H](CC[C@@H]4[C@@]5(C)CC[C@H](OC(=O)c6ccccc6C(=O)O)C(C)(C)[C@@H]5CC[C@]43C)[C@@H]12,21.8% [100 µM] (inactive)
15,COc1ccc2c(c1)c(-c1noc(-c3cn(C)c4ncc(F)cc34)n1)cn2C,86.2% (inactive)
16,c1ccc(-c2nnc(-c3c[nH]c4ncccc34)s2)cc1,124% (inactive)
17,O=C1COCCN1c1ccc(NCc2cn(Cc3ccc(F)cc3)c3ccccc23)cc1,-32.3% (active)
18,CC(=O)Nc1ccc2nc3ccc(NC(C)=O)cc3[n+](-c3ccccc3)c2c1,140% (inactive)
19,CCCCNC(=O)NS(=O)(=O)Cc1ccccc1,118% (inactive)

# Tested on: ACHN renal
# Assay: as above
# Settings: 10 µM unless noted
row,SMILES,growth
1,CCOc1ccc(S(=O)(=O)Nc2ccc3c(c2)N(S(=O)(=O)CC)CCC3)cc1,45% (inactive)
2,CCOC(=O)C(=Cc1ccccc1[N+](=O)[O-])C(=O)OCC,16.9% (inactive)
3,COc1cc(/C=C/C(=O)/C=C/c2ccc(-n3ccnc3C)cc2)ccc1O,58.8% (inactive)
4,Cc1ccc(C2=C/C(=C/c3ccc(Br)cc3)C(=O)N2CCc2ccc(S(N)(=O)=O)cc2)cc1,97.7% (inactive)
5,Cc1ccc(NC(=O)N[C@@H](Cc2cc(F)cc(F)c2)C(=O)N[C@@H]2C(=O)N3CCC[C@H]3C(=O)N3CCCC[C@H]3C(=O)N[C@@H](C)C(=O)N3C[C@H](C)C[C@H]3C(=O)O[C@H]2C)cc1,23.6% (inactive)
6,C=CCCCCCCCCC(=O)OC(C)C,107% (inactive)
7,O=C(N=c1n(-c2ccccc2)nc2n1CCN2C1=NCCN1C(=O)c1ccc(Cl)cc1)c1ccc(Cl)cc1,59.1% (inactive)
8,CSc1nc2sc3cc(Cl)c(Cl)cc3n2c(=N)c1C#N,117% (inactive)
9,O=C(CCNCc1ccccc1)c1ccccc1,107% (inactive)
10,NC(=O)CC1C=CCC1 (stereo not drawn),100% (inactive)
11,CCNc1cc2c(cc1Br)-c1ccccc1C2=O,98.2% (inactive)
12,CCOC(=O)COc1ccc2c(c1)O/C(=C\c1ccc(O)cc1)C2=O,102% (inactive)
13,COc1ccc(OC)c(NC=O)c1,106% (inactive)
14,Fc1cc2[nH]ncc2c2c3c(c(-c4cn[nH]c4)nc12)CCCC3,1.61% (active)
15,CCN(CC)CCCCCCNc1cccc2cc(Br)cnc12,104% (inactive)
16,O=C(CSc1nc2ccc([N+](=O)[O-])cc2[nH]1)Nc1cccc(Cl)c1,22.5% (inactive)
17,CCN(CC)CCCOc1ccc2c(c1)O/C(=C\c1cccc(OC)c1)C2=O,99.8% (inactive)
18,C=C(C)[C@@H]1CC[C@]2(COC(=O)c3ccccc3C(=O)O)CC[C@]3(C)[C@H](CC[C@@H]4[C@@]5(C)CC[C@H](OC(=O)c6ccccc6C(=O)O)C(C)(C)[C@@H]5CC[C@]43C)[C@@H]12,-55.6% [100 µM] (active)
19,O=C1COCCN1c1ccc(NCc2cn(Cc3ccc(F)cc3)c3ccccc23)cc1,61.6% (inactive)
20,CCCCNC(=O)NS(=O)(=O)Cc1ccccc1,106% (inactive)
